Measurements from PubChem BioAssay (EPA / NIEHS).
Results filed as inconclusive are left out. Some compounds were tested as several samples or in several runs, with calls that do not always agree. Activity calls are given as the source filed them. How the source made its calls, unless noted: active means hit-call score of the fitted dose curve at least 0.9, where 1 is the maximum; inconclusive means response in the unintended direction; inactive means score below 0.9.

Key:
[1] = target: Retinoic acid receptor alpha (Homo sapiens) (UniProt P10276); assay: ATG_DR5_RAR_CIS: Attagene CIS-FACTORIAL HepG2 Assay for human Retinoic Acid Receptor Alpha (RARE), DR5 submotif (AID 2282934; active means hit-call score of the fitted dose curve at least 0.9, where 1 is the maximum; inactive means score below 0.9;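 on AC50: reporter responds to endogenous RAR alpha beta and gamma in HepG2 not RARA alone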); settings: HepG2 Attagene cis-factorial RARE DR5 reporter, mRNA; actives raise or lower the signal
Summary of the method: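 Transfected HepG2 reporter cells are exposed to chemicals for 24 h. Then RNA is extracted and the DR5 element reporter transcript is measured by RT-PCR and capillary electrophoresis, with bidirectional curve fitting relative to DMSO.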

[2] = target: Bile acid receptor (Homo sapiens) (UniProt Q96RI1); assay: ATG_IR1_CIS: Attagene CIS-FACTORIAL HepG2 Assay for human Nuclear Receptor Subfamily 1 Group H Member 4 (NR1H4), IR1 submotif (AID 2282946; active means hit-call score of the fitted dose curve at least 0.9, where 1 is the maximum; inactive means score below 0.9); settings: IR1 reporter transcription, actives raise or lower the signal
Summary of the method: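 Transient MRTU transfection, HepG2; 24 h dosing; RNA → RT-PCR → 6-FAM primer extension → HpaI digest → capillary electrophoresis fluorescence. Gain/loss of signal fitted relative to DMSO.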

[3] = ATG_M_19_TRANS: Attagene TRANS-FACTORIAL HepG2 Assay for M19 Transcription Factor (Internal Marker) (AID 2282974); settings: HepG2 Attagene TRANS-FACTORIAL M19 internal marker reporter
Summary of the method: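 Transfected HepG2 (GAL4-UAS MRTUs), 24 h compound, TriZol RNA, DNase-treated RT, reporter PCR, FAM label, HpaI digest, CE fluorescence; gain vs DMSO.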

[4] = target: Glucocorticoid receptor (Homo sapiens) (UniProt P04150); assay: ATG_GR_TRANS: Attagene TRANS-FACTORIAL HepG2 Assay for human Glucocorticoid Receptor (GR) (AID 2282978); settings: HepG2 Attagene TRANS GR reporter, mRNA transcription;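 further: activators score as hits since higher reporter transcript over DMSO is fitted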
Summary of the method: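 After 24 h incubation with test chemical, transfected HepG2 cells were lysed for RNA; reporter cDNA was amplified, FAM-labelled, HpaI-digested and sized on a capillary analyser. Signal gain relative to DMSO was scored.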

[5] = target: Oxysterols receptor LXR-beta (Homo sapiens) (UniProt P55055); assay: ATG_LXRb_TRANS: Attagene TRANS-FACTORIAL HepG2 Assay for human Liver X Receptor beta (LXRb) (AID 2282981); settings: HepG2 Attagene TRANS GAL4-LXRb reporter, mRNA
Summary of the method: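 In this TRANS format, exogenous chimeric NR-Gal4 protein activity, not endogenous factors, drives reporter expression in transfected human HepG2 cells. Exposure lasted 24 h; reporter mRNA was read by fluorescent capillary electrophoresis.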

[6] = target: human RAR-related Orphan Receptor beta (RORb), RORB (gene 6096) (UniProt Q92753); assay: ATG_RORb_TRANS: Attagene TRANS-FACTORIAL HepG2 Assay for human RAR-related Orphan Receptor beta (RORb) (AID 2283010)
Summary of the method: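 Readout is reporter-gene mRNA induction, detected as fluorescence after RT-PCR and capillary electrophoresis, fitted for gain of signal against DMSO controls. Transiently transfected HepG2 liver cells carrying GAL4-UAS reporter constructs were treated for 24 hours.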

[7] = target: human RAR-related Orphan Receptor gamma (RORg), RORC (gene 6097) (UniProt P51449); assay: ATG_RORg_TRANS: Attagene TRANS-FACTORIAL HepG2 Assay for human RAR-related Orphan Receptor gamma (RORg) (AID 2283011)
Summary of the method: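 Readout: reporter transcript induction (RT-PCR, fluorescent primer extension, capillary electrophoresis) after 24 h compound exposure of transiently transfected HepG2 cells carrying a RORg-Gal4 chimera and GAL4-UAS reporters; DMSO served as baseline, with increasing signal fitted.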

[8] = TOX21_p53_BLA_p2_viability: Viability Assessment in the Tox21 HCT-116 p53 Agonism Beta-lactamase Assay, Phase 2 (AID 2283591);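 further: compound exposure lasted 16 h at 37 °C; actives lower the ATP signal meaning cytotoxicity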
Summary of the method: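 HCT-116 p53-bla cells (4000/well) rested 5 h at 37C, then received compounds in DMSO (217-fold dilution) for 16 h at 37C, 5% CO2. After the CCF4 read, CellTiter-Glo was added; ATP luminescence was read after 30 min at room temperature.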

[9] = TOX21_p53_BLA_p4_viability: Viability Assessment in the Tox21 HCT-116 p53 Agonism Beta-lactamase Assay, Phase 4 (AID 2283597);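 further: hits lower the luminescence signal meaning cytotoxicity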
Summary of the method: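 HCT116 p53-bla cells (4000/well) rested 5 h at 37C, then received compounds in DMSO (217-fold dilution) for 16 h at 37C, 5% CO2. CellTiter-Glo was added after the CCF4-AM read, and luminescence was read after 30 min at room temperature.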

[10] = ATG_GAL4_TRANS: Attagene TRANS-FACTORIAL HepG2 Assay for GAL4 (Internal Marker) (AID 2282976); settings: HepG2 Attagene TRANS GAL4 internal marker reporter
Summary of the method: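 HepG2 cells transiently transfected with multiplexed GAL4-UAS reporter constructs were dosed for 24 h. Reporter mRNA was measured by RT-PCR, 6-FAM primer extension, HpaI digestion and capillary electrophoresis, and gain of signal was fitted relative to DMSO.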

[11] = target: Hepatocyte nuclear factor 4-alpha (Homo sapiens) (UniProt P41235); assay: ATG_HNF4a_TRANS: Attagene TRANS-FACTORIAL HepG2 Assay for human Hepatocyte Nuclear Factor 4 alpha (HNF4a) (AID 2282982); settings: HepG2 HNF4a transactivation reporter, mRNA readout
Summary of the method: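 Cells used were human HepG2, transiently carrying GAL4-UAS reporter units read out against exogenous NR-GAL4 chimeras. Reporter transcript levels after 24 h dosing were quantified by fluorescent RT-PCR and capillary electrophoresis.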

[12] = ATG_M_06_TRANS: Attagene TRANS-FACTORIAL HepG2 Assay for M06 Transcription Factor (Internal Marker) (AID 2282983); settings: HepG2 Attagene TRANS M06 internal marker reporter
Summary of the method: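 HepG2 cells transiently transfected with multiplexed GAL4-UAS reporter transcription units; after 24 h compound exposure, reporter mRNA measured by RT-PCR, FAM-labelled primer extension, HpaI digestion and capillary electrophoresis. Gain-of-signal fitted versus DMSO baseline; background control readout.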

[13] = target: human Vitamin D Receptor (VDR), VDR (gene 7421) (UniProt P11473); assay: ATG_VDR_TRANS: Attagene TRANS-FACTORIAL HepG2 Assay for human Vitamin D Receptor (VDR) (AID 2283022)
Summary of the method: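 HepG2 cells were transiently transfected with multiple GAL4-UAS reporter units, so signal reflects exogenous chimeric receptor-Gal4 activity. After 24 h compound exposure, reporter mRNA was measured by RT-PCR, fluorescent labelling and capillary electrophoresis, fitted for gain of signal versus DMSO.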

[14] = TOX21_p53_BLA_p3_viability: Viability Assessment in the Tox21 HCT-116 p53 Agonism Beta-lactamase Assay, Phase 3 (AID 2283593);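 further: cells exposed to compound for 16 h before reading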
Summary of the method: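 HCT-116 cells (4000/well) rested 5 h at 37C, then got DMSO compounds by pin tool (217-fold dilution) for 16 h at 37C, 5% CO2. After the bla read, CellTiter-Glo was added and luminescence read at 30 min, room temperature.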

[15] = ATG_GRE_CIS: Attagene CIS-FACTORIAL HepG2 Assay for human Glucocorticoid Response Elements (GRE) (AID 2282947; active means hit-call score of the fitted dose curve at least 0.9, where 1 is the maximum; inactive means score below 0.9); settings: HepG2 GRE cis-reporter, Attagene multiplex mRNA; actives raise or lower the signal
Summary of the method: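 Following 24 h chemical exposure of transiently transfected HepG2 cells, total RNA was reverse-transcribed and reporter cDNA amplified, fluorescently labelled and sized by capillary electrophoresis. Signal gain or loss was fitted relative to DMSO vehicle.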

[16] = ATG_VDRE_CIS: Attagene CIS-FACTORIAL HepG2 Assay for human Vitamin D Receptor Element (VDRE) (AID 2282968; active means hit-call score of the fitted dose curve at least 0.9, where 1 is the maximum; inactive means score below 0.9); settings: HepG2 VDRE cis-reporter transcription, actives raise or lower the signal
Summary of the method: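 RT-PCR/CE readout of reporter mRNA; HepG2, transient transfection, 24 h dosing; DMSO baseline; bidirectional analysis.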

[17] = target: Nuclear receptor subfamily 4 group A member 2 (Homo sapiens) (UniProt P43354); assay: ATG_NURR1_TRANS: Attagene TRANS-FACTORIAL HepG2 Assay for human Nuclear Receptor Related Protein 1 (NURR1) (AID 2282985); settings: HepG2 Attagene TRANS reporter, mRNA readout
Summary of the method: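 After 24 h chemical dosing, total RNA from transiently transfected HepG2 cells was reverse-transcribed and reporter cDNA PCR-amplified, FAM-labelled and analysed by capillary electrophoresis. Activity fitted in positive direction, DMSO as negative control.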

[18] = target: human Peroxisome Proliferator-activated Receptor delta (PPARd), PPARD (gene 5467) (UniProt Q03181); assay: ATG_PPARd_TRANS: Attagene TRANS-FACTORIAL HepG2 Assay for human Peroxisome Proliferator-activated Receptor delta (PPARd) (AID 2283002)
Summary of the method: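 Measured quantity: GAL4-UAS reporter transcript induction in HepG2 after 24 h chemical dosing, with NR-Gal4 chimeras supplied by transient transfection. Detection by RT-PCR and capillary electrophoresis; upward fit against DMSO.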

[19] = ATG_ERE_CIS: Attagene CIS-FACTORIAL HepG2 Assay for Estrogen Response Element (ERE) (AID 2282940; active means hit-call score of the fitted dose curve at least 0.9, where 1 is the maximum; inactive means score below 0.9); settings: HepG2 ERE cis-reporter, Attagene RNA transcript; actives raise or lower the signal
Summary of the method: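 Human liver cells (HepG2) bearing transiently transfected, promoter-regulated reporter units were exposed 24 h. Reporter mRNA induction was detected by capillary electrophoresis of labelled RT-PCR products and fitted bidirectionally to DMSO.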

[20] = CCTE_Harrill_HTTr_Apoptosis_MCF7: CCTE's 6-hour Apoptosis Assessment for the High-Throughput Transcriptomics (HTTr) Platform, in MCF-7 cells cultured in DMEM + 10% fetal bovine serum, Harrill Lab (AID 2284011; active means hit-call score of the fitted dose curve at least 0.9, where 1 is the maximum; inactive means score below 0.9)
Summary of the method: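 MCF-7 cells in DMEM + 10% fetal bovine serum were exposed to chemicals for 6 hours over an eight-point dilution series. Caspase-3/7 activation was imaged by high content imaging with CellEvent Caspase 3/7 Green; bidirectional fitting used DMSO as baseline.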

Measured: AC50

Bile acid receptor (Homo sapiens), sequence (Q96RI1 whole entry, looked up): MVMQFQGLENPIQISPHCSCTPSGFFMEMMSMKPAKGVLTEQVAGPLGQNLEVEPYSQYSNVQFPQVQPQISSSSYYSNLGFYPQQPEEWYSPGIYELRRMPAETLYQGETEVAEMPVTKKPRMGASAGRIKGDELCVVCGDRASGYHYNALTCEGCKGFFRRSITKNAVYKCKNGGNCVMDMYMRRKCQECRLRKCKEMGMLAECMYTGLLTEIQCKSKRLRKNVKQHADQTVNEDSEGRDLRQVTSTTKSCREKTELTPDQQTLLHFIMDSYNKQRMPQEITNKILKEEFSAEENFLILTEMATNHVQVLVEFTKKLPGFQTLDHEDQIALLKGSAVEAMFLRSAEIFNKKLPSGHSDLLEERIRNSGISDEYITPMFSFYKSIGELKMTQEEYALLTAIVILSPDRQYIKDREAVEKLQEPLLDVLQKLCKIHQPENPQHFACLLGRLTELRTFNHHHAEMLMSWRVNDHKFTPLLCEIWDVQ
Oxysterols receptor LXR-beta (Homo sapiens), sequence (P55055 whole entry, looked up, the tested form may be a part): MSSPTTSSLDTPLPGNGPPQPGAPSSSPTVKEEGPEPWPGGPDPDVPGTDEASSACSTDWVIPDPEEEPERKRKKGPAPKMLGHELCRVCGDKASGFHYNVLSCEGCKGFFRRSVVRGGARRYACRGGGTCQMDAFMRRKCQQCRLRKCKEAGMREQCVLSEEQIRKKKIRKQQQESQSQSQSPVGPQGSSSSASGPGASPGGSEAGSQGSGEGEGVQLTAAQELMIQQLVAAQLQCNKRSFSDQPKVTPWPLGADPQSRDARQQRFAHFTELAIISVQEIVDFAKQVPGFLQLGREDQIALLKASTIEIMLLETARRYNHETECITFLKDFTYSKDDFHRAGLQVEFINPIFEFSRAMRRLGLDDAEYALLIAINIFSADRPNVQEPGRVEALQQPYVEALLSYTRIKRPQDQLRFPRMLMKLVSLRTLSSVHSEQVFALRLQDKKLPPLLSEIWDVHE
human Vitamin D Receptor (VDR), VDR (gene 7421), sequence (P11473 whole entry, looked up, the tested form may be a part): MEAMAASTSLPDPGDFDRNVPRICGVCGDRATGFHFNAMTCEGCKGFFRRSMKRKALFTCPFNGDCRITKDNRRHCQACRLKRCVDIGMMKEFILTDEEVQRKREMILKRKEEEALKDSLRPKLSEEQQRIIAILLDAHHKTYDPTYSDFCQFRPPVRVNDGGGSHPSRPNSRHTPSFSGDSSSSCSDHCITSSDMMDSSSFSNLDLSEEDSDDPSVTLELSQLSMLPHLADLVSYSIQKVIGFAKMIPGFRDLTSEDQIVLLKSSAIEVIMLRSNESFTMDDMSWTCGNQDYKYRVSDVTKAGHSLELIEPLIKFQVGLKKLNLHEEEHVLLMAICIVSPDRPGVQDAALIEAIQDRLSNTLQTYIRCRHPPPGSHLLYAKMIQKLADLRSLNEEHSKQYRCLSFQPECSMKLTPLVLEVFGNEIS
Nuclear receptor subfamily 4 group A member 2 (Homo sapiens), sequence (P43354 whole entry, looked up): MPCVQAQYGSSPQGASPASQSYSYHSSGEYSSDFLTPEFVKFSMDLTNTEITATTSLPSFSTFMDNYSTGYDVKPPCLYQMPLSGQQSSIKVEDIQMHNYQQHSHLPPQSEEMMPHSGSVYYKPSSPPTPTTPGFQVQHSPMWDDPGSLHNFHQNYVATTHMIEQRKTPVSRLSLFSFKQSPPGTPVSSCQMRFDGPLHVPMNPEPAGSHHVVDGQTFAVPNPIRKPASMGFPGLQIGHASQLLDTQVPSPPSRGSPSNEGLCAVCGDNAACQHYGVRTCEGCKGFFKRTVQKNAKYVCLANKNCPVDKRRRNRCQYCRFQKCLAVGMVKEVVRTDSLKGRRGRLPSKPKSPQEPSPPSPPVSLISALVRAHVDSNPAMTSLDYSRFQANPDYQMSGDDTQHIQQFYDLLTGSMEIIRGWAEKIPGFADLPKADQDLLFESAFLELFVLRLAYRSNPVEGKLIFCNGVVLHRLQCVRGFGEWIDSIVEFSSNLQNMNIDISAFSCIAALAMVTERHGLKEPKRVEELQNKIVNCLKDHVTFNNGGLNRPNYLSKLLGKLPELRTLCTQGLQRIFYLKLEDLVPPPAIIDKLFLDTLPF
Glucocorticoid receptor (Homo sapiens), sequence (P04150 whole entry, looked up): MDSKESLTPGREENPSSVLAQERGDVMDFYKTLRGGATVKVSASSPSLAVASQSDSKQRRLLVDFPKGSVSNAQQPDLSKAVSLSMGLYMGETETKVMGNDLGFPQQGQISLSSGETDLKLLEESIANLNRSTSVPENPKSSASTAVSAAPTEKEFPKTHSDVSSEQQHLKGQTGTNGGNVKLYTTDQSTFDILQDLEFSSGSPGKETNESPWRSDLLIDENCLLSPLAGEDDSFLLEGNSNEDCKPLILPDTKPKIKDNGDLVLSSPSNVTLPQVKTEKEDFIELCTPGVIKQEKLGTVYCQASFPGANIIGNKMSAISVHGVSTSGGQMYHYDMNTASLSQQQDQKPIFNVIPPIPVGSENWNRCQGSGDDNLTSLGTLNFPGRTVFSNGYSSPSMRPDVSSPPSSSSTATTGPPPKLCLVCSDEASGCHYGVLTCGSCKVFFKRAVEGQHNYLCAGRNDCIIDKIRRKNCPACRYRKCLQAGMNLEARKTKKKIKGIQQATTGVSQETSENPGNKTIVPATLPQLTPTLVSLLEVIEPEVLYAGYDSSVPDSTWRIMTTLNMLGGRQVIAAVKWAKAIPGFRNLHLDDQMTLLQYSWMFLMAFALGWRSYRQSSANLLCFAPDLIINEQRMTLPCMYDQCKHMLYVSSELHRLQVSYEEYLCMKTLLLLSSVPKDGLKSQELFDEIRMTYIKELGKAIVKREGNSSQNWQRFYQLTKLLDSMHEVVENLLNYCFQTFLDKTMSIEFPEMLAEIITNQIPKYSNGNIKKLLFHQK
human RAR-related Orphan Receptor gamma (RORg), RORC (gene 6097), sequence (P51449 whole entry, looked up, the tested form may be a part): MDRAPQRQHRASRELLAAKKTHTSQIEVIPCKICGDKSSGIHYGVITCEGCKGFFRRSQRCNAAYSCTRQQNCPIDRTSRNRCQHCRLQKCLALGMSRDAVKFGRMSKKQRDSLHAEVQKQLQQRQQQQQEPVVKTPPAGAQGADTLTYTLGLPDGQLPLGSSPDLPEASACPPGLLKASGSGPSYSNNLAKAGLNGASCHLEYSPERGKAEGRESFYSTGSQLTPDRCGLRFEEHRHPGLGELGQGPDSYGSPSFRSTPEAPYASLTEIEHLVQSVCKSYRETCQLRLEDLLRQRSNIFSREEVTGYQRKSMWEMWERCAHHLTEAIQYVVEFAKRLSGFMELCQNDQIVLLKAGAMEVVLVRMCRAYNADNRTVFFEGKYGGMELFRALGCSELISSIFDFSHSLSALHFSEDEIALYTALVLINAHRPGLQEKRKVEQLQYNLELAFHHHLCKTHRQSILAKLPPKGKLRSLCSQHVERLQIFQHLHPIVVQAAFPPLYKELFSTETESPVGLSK
Hepatocyte nuclear factor 4-alpha (Homo sapiens), sequence (P41235 whole entry, looked up, the tested form may be a part): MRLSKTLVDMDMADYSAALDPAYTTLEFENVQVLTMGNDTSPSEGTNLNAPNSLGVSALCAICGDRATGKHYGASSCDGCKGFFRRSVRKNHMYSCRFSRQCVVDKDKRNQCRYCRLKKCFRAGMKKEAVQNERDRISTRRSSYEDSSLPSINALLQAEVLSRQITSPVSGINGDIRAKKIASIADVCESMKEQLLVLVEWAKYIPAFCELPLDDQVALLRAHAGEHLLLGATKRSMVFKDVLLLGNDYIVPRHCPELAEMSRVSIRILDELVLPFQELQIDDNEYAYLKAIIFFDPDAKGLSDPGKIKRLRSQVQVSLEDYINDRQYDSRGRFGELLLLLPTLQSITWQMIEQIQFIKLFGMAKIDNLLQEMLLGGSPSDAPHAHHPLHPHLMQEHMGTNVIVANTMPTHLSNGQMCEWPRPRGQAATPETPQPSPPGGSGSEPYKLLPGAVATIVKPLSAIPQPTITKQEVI
Retinoic acid receptor alpha (Homo sapiens), sequence (P10276 whole entry, looked up): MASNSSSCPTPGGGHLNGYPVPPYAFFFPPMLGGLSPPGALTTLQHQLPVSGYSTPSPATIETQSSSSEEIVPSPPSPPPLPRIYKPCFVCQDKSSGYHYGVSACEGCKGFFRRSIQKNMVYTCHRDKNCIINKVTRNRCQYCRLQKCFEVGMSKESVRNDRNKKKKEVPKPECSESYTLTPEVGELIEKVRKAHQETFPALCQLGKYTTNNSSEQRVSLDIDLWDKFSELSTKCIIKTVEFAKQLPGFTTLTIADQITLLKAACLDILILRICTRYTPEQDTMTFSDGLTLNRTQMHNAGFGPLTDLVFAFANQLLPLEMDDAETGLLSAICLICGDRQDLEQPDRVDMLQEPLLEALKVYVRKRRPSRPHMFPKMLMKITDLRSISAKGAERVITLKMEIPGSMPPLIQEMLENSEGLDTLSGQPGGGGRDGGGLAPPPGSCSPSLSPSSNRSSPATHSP
human Peroxisome Proliferator-activated Receptor delta (PPARd), PPARD (gene 5467), sequence (Q03181 whole entry, looked up, the tested form may be a part): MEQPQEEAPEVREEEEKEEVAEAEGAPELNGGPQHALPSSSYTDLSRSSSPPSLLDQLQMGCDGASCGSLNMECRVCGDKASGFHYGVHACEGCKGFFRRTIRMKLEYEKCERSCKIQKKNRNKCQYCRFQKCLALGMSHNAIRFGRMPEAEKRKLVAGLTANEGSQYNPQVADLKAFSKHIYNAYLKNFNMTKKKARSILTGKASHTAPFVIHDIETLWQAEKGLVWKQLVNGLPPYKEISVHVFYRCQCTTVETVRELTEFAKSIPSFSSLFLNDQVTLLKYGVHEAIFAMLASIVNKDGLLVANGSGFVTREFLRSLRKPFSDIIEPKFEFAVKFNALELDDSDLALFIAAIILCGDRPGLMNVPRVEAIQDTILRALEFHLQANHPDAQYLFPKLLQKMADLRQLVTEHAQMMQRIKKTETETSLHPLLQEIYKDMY

CC(O)CN(CC(C)O)CC(C)O (stereo not given)
inactive: [1] | [2] | [3] | [4] | [5] | [6] | [7] | [8] | [9]

N#CCCCl
inactive: [1] | [10] | [4] | [11] | [12] | [7] | [13] | [8] | [14] | [9]

CC(=O)/C=C/c1ccccc1
active: [16] 31.6 µM
inactive: [15] | [5] | [11] | [17] | [18] | [6] | [13]

c1cc(OCC2CO2)ccc1Cc1ccc(OCC2CO2)cc1 (stereo not given)
active: [2] 37.4 µM | [16] 8.36 µM | [14] 87.4 µM
inactive: [1] | [19] | [3] | [4] | [5] | [11] | [17] | [7] | [13] | [14] | [9] | [20]

CCC(Br)(CC)C(=O)NC(N)=O
inactive: [1] | [2] | [12] | [7] | [13] | [8]

Nc1ccccc1C(=O)Oc1ccc2ccccc2c1
active: [1] 173 µM | [19] 18.1 µM | [2] 26.1 µM | [8] 85.3 µM
inactive: [15] | [3] | [4] | [17] | [13] | [14] | [9]

CC1CCC(=O)O1 (stereo not given)
inactive: [16] | [3] | [4] | [11] | [17] | [6] | [7]

CN(C)CCC#N
not listed: [2] | [6] | [12] | [14] | [15] | [16] | [17] | [18]
inactive: all other assays above

CCCCOP(=O)(O)OCCCC
inactive: [19] | [2] | [4] | [5] | [11] | [18]

CC(C)c1ccc(O)cc1
inactive: [1] | [15] | [16] | [4] | [5] | [18] | [6] | [13]

CCOC(=O)C1OC1(C)c1ccccc1 (stereo not given)
inactive: [15] | [3] | [4] | [5] | [17] | [6] | [8] | [9]

O=C(O)C(Br)Br
inactive: [19] | [2] | [16] | [3] | [10] | [4] | [11] | [7] | [8] | [14] | [9]

C[N+](C)=CCl
inactive: [1] | [19] | [15] | [16] | [10] | [4] | [11] | [12] | [6]
